Active and inactive are the calls of the source. Rule for the calls: active = hit-call score of the fitted dose curve at least 0.9, where 1 is the maximum; inactive = score below 0.9.
Legend:
[1] = ATG_AP_1_CIS: Attagene CIS-FACTORIAL HepG2 Assay for human Activator Protein 1 (AP-1) (AID 2282931); conditions: HepG2 Attagene cis-factorial AP-1 reporter mRNA; actives raise or lower the signal
Method in brief: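 Transient MRTU transfection of HepG2 → 24 h chemical treatment → RNA isolation, RT-PCR, 6-FAM labelling, HpaI digest → capillary electrophoresis. Fit: bidirectional, DMSO negative control.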

[2] = ATG_AP_2_CIS: Attagene CIS-FACTORIAL HepG2 Assay for human Activator Protein 2 (AP-2) (AID 2282932); conditions: HepG2 AP-2 cis-reporter, Attagene transcription factor profiling; actives raise or lower the signal
Method in brief: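 Transiently transfected HepG2 cells are exposed to chemical for 24 h. Reporter transcripts are then measured as fluorescence following RT-PCR and capillary separation, and gain- or loss-of-signal is fitted relative to DMSO.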

[3] = ATG_BRE_CIS: Attagene CIS-FACTORIAL HepG2 Assay for human Bone Morphogenetic Protein (BMP) Response Element (BRE) (AID 2282933); conditions: HepG2 BMP response element reporter, Attagene transcription factor profiling; actives raise or lower the signal
Method in brief: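 After a 24 h chemical treatment, transiently transfected HepG2 cells were lysed for RNA; reporter transcripts were quantified by fluorescent RT-PCR and capillary electrophoresis, normalised to DMSO.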

[4] = biological target: Retinoic acid receptor alpha (Homo sapiens) (UniProt P10276); experiment: ATG_DR5_RAR_CIS: Attagene CIS-FACTORIAL HepG2 Assay for human Retinoic Acid Receptor Alpha (RARE), DR5 submotif (AID 2282934); conditions: HepG2 Attagene cis-factorial RARE DR5 reporter, mRNA; actives raise or lower the signal
Method in brief: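 Reporter transcripts from a DR5-regulated unit, measured via RT-PCR plus capillary electrophoresis, reflect endogenous RAR activity in transiently transfected human HepG2 liver cells. Exposure lasted 24 h; gain or loss of signal scored against DMSO.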

[5] = biological target: Transcription factor E2F1 (Homo sapiens) (UniProt Q01094); experiment: ATG_E2F_CIS: Attagene CIS-FACTORIAL HepG2 Assay for human E2F Transcription Factor 1 (AID 2282935); conditions: HepG2 Attagene cis-reporter, E2F reporter RNA transcripts; actives raise or lower the signal
Method in brief: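 Fluorescent RT-PCR products, digested with HpaI for 2 h at 37 C, are separated by capillary electrophoresis. Source RNA comes from transfected HepG2 cultures treated for 24 h.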

[6] = ATG_E_Box_CIS: Attagene CIS-FACTORIAL HepG2 Assay for human Enhancer Box (E-box) (AID 2282936); conditions: HepG2 E-box cis-reporter transcription, actives raise or lower the signal
Method in brief: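 Fluorescent reporter fragments separated by capillary electrophoresis gave the signal; mRNA came from HepG2 cells transfected with cis-element reporters and treated 24 h. Curves fitted bidirectionally relative to DMSO controls.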

[7] = ATG_M_61_CIS: Attagene CIS-FACTORIAL HepG2 Assay for M61 Transcription Factor (Internal Marker) (AID 2282937); conditions: HepG2 Attagene CIS-FACTORIAL M61 internal marker reporter; actives raise or lower the signal
Method in brief: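 Human liver HepG2, transient MRTU transfection (cis promoter elements), 24 h compound. Total RNA → oligo(dT) RT → PCR → FAM label → HpaI → CE. Internal background marker; bidirectional fitting, DMSO = baseline.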

[8] = ATG_EGR_CIS: Attagene CIS-FACTORIAL HepG2 Assay for human Early Growth Response 1 (EGR1) (AID 2282938); conditions: HepG2 Attagene CIS-FACTORIAL EGR reporter mRNA; actives raise or lower the signal
Method in brief: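 Transient transfection of human HepG2 with multiple cis-regulated reporter units, chemical exposure 24 h, total RNA isolated. Reverse transcription, PCR, fluorescent labelling and capillary electrophoresis quantify reporter transcripts; activity fitted bidirectionally against DMSO.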

[9] = ATG_M_19_CIS: Attagene CIS-FACTORIAL HepG2 Assay for M19 Transcription Factor (Internal Marker) (AID 2282939); conditions: HepG2 Attagene CIS-FACTORIAL M19 internal marker reporter; actives raise or lower the signal
Method in brief: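 In this multiplexed cell assay, transiently transfected HepG2 reporter units report endogenous transcription-factor activity; after 24 hours of treatment, labelled reporter cDNA fragments are quantified by capillary electrophoresis and fitted bidirectionally against DMSO.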

[10] = ATG_ERE_CIS: Attagene CIS-FACTORIAL HepG2 Assay for Estrogen Response Element (ERE) (AID 2282940); conditions: HepG2 ERE cis-reporter, Attagene RNA transcript; actives raise or lower the signal
Method in brief: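 Measuring endogenous transcription factor output, the assay doses transfected HepG2 cells for 24 hours and quantifies reporter transcripts by fluorescent RT-PCR and capillary electrophoresis, with DMSO as baseline.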

[11] = ATG_Ets_CIS: Attagene CIS-FACTORIAL HepG2 Assay for human Erythroblast Transformation Specific (ETS) (AID 2282941); conditions: HepG2 ETS cis-reporter transcription, actives raise or lower the signal
Method in brief: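 Cis-regulated reporter mRNA induction in HepG2 (transient transfection), 24 h exposure, RT-PCR plus capillary electrophoresis detection; DMSO serves as negative control and baseline.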

[12] = biological target: Hepatocyte nuclear factor 3-beta (Homo sapiens) (UniProt Q9Y261); experiment: ATG_FoxA2_CIS: Attagene CIS-FACTORIAL HepG2 Assay for human Forkhead box A2 (FOXA2) (AID 2282942); conditions: HepG2 cis-reporter transcription factor activity, 24 h; actives raise or lower the signal
Method in brief: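 Transient MRTU transfection of HepG2 liver cells; 24 h treatment; total RNA → oligo(dT) RT → PCR → FAM primer extension → HpaI cut → CE. Bidirectional fit vs DMSO.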

[13] = ATG_FoxO_CIS: Attagene CIS-FACTORIAL HepG2 Assay for human Forkhead box O (FoxO) (AID 2282943); conditions: HepG2 Attagene cis-reporter, FoxO element, mRNA; actives raise or lower the signal
Method in brief: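 Endogenous transcription factor activity read from multiplexed cis-promoter reporter transcripts in transiently transfected HepG2, 24 h after dosing. Reporter RNA measured via RT-PCR plus capillary electrophoresis of FAM-labeled products; gain or loss relative to DMSO.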

[14] = ATG_GATA_CIS: Attagene CIS-FACTORIAL HepG2 Assay for human GATA Binding Protein (AID 2282944); conditions: HepG2 GATA cis-element reporter, Attagene multiplex mRNA; actives raise or lower the signal
Method in brief: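 Measures endogenous transcription factor-driven reporter mRNA in HepG2 cells transiently carrying cis-regulated constructs. 24 h dosing; RNA via oligo(dT) reverse transcription, PCR, HpaI digestion, capillary electrophoresis; fitted relative to DMSO.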

[15] = ATG_GLI_CIS: Attagene CIS-FACTORIAL HepG2 Assay for human Zinc Finger Protein GLI1 (AID 2282945); conditions: HepG2, Attagene cis-factorial reporter mRNA, GLI element; actives raise or lower the signal
Method in brief: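 Bidirectional curve fits relative to DMSO, using reporter mRNA levels from RT-PCR plus capillary electrophoresis. Cells were HepG2 transiently carrying cis-regulated reporter constructs, harvested 24 h after dosing.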

[16] = ATG_GRE_CIS: Attagene CIS-FACTORIAL HepG2 Assay for human Glucocorticoid Response Elements (GRE) (AID 2282947); conditions: HepG2 GRE cis-reporter, Attagene multiplex mRNA; actives raise or lower the signal
Method in brief: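 Multiplexed cis-reporter mRNA induction, HepG2, 24 h post-dose. RT-PCR, FAM-labelled, HpaI-digested amplicons by CE. Bidirectional fit vs DMSO.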

[17] = ATG_ISRE_CIS: Attagene CIS-FACTORIAL HepG2 Assay for human Interferon Regulatory Factor 1 (IRF1) binding to an Interferon-Stimulated Response Element (ISRE) (AID 2282948); conditions: HepG2 ISRE cis-reporter (Attagene), mRNA transcription readout; actives raise or lower the signal
Method in brief: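 Multiplexed mRNA reporter readout in human liver HepG2 cells: cis-element-driven reporters transfected, compound added for 24 h, transcripts amplified, fluorescently labelled and sized by capillary electrophoresis; curve fitting bidirectional against DMSO.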

[18] = ATG_M_32_CIS: Attagene CIS-FACTORIAL HepG2 Assay for M32 Transcription Factor (Internal Marker) (AID 2282949); conditions: HepG2 Attagene cis-factorial M32 reporter, mRNA; actives raise or lower the signal;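 note: background control marker of the multiplexed CIS panel rather than a real target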
Method in brief: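 Using DMSO as baseline, bidirectional curve fits were applied to reporter mRNA signals. These came from transiently transfected HepG2 cells exposed for 24 h, with RNA analysed by RT-PCR, FAM primer extension, HpaI digestion and CE.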

[19] = ATG_M_06_CIS: Attagene CIS-FACTORIAL HepG2 Assay for M06 Transcription Factor (Internal Marker) (AID 2282950); conditions: HepG2 Attagene CIS-FACTORIAL M06 internal marker reporter; actives raise or lower the signal
Method in brief: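 One of many multiplexed endpoints: HepG2 reporter mRNA after 24 h dosing, detected by RT-PCR and capillary electrophoresis fluorescence; gain or loss of signal analysed against DMSO.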

[20] = biological target: Bile acid receptor (Homo sapiens) (UniProt Q96RI1); experiment: ATG_IR1_CIS: Attagene CIS-FACTORIAL HepG2 Assay for human Nuclear Receptor Subfamily 1 Group H Member 4 (NR1H4), IR1 submotif (AID 2282946); conditions: IR1 reporter transcription, actives raise or lower the signal
Method in brief: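 HepG2 cells transiently transfected with multiplexed cis-element reporter units read endogenous transcription factor activity. After 24 h compound exposure, reporter mRNA was quantified by RT-PCR, fluorescent labelling, HpaI digestion and capillary electrophoresis; bidirectional fitting versus DMSO baseline.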

Measured: outcome

Chain of Hepatocyte nuclear factor 3-beta (Homo sapiens) (Q9Y261 whole entry, looked up): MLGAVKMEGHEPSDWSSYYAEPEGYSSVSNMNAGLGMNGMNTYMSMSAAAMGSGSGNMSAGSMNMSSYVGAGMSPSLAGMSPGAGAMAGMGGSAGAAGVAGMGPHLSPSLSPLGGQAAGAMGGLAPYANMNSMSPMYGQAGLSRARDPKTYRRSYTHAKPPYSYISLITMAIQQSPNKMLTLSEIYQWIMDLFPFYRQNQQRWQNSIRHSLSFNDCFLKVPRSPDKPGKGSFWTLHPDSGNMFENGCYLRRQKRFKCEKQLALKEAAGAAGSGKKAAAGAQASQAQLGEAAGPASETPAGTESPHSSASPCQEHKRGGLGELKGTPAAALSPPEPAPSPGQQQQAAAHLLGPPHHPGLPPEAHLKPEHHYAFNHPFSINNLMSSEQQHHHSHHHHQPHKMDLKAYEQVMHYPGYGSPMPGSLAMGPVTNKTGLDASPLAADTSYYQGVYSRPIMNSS
Chain of Transcription factor E2F1 (Homo sapiens) (Q01094 whole entry, looked up): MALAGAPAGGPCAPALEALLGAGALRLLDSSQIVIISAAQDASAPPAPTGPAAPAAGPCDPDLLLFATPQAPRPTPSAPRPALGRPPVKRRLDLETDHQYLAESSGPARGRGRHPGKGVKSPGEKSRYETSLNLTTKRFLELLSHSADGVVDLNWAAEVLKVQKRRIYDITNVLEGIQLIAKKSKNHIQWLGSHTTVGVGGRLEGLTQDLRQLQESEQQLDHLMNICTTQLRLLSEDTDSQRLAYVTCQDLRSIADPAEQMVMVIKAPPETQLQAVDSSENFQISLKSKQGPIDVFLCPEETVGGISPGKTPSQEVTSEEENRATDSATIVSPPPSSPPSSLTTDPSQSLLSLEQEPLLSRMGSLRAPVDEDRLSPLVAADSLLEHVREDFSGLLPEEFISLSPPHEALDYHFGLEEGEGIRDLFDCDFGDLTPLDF
Chain of Retinoic acid receptor alpha (Homo sapiens) (P10276 whole entry, looked up): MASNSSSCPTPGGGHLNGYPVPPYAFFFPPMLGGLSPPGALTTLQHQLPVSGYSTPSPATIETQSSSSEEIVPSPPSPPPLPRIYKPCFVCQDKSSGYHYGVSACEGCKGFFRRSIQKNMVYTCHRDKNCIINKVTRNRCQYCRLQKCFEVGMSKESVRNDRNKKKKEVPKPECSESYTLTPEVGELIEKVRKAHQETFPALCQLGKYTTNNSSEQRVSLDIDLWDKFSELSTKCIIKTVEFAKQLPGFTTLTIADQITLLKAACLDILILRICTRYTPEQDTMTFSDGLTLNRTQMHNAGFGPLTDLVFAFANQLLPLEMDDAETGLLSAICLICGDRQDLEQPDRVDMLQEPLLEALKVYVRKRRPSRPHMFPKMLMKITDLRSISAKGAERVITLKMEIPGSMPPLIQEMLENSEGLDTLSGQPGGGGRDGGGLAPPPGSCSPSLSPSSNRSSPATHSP
Chain of Bile acid receptor (Homo sapiens) (Q96RI1 whole entry, looked up): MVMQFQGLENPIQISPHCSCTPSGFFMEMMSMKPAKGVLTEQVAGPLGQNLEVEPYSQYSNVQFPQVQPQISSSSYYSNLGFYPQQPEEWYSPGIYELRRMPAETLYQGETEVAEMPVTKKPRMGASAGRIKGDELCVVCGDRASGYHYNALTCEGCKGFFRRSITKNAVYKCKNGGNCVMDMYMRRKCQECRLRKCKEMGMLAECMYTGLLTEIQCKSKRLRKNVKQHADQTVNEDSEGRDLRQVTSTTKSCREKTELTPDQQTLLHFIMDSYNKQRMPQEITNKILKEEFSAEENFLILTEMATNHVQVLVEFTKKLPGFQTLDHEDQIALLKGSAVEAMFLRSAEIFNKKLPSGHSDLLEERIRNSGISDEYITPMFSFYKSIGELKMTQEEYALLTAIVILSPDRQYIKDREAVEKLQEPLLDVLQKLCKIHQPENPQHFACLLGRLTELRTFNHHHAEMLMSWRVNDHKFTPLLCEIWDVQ

OCC(O)CCl (stereo not drawn)
not listed: [20]
inactive: all other assays above

Clc1ccc(COC(Cn2ccnc2)c2ccc(Cl)cc2Cl)cc1 (stereo not drawn)
inactive: all assays above

CC(=O)C=C(C)C
not listed: [20]
inactive: all other assays above

CCOP(=S)(OCC)SCCS(=O)(=O)CC
inactive: all assays above

ClC1=C(Cl)[C@]2(Cl)[C@@H]3[C@@H](Cl)[C@@H](Cl)C[C@@H]3[C@@]1(Cl)C2(Cl)Cl
inactive: all assays above

Nc1ncc([N+](=O)[O-])s1
inactive: all assays above

Reference: PubChem BioAssay (EPA / NIEHS)
